Values joined by “and” are separate entries in the source; they are usually repeats but may differ in a detail not shown here. Equal entries are not always repeated. The panel holds about 83,000 compounds, 20% with a hit somewhere; the sample as a whole holds those more often.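 Cells were grown in 96-well plates and exposed to the test compound at a single concentration for 48 hours; results are reported as percent growth, with values below 10 considered active.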 Active and inactive are the calls of the source. Starred links: 1 amine or outer side, 2 acyl side, 3 side chain; linkers in the order of their positions; H or OH if unused. Positions of bridges follow the written chain, without caps; N, C: chain ends. Non-standard residues stand in square brackets, D forms with d. Residues, ends and D or L forms follow the SMILES beside them. Chains are numbered I, II in the order given. Actinocin(9to1) = Cc1c2oc3c(C)ccc(C(=O)[*:1])c3nc-2c(C(=O)[*:2])c(N)c1=O; aThr = C[C@H](O)[C@H](N)C(=O)O; NMeV = CN[C@H](C(=O)O)C(C)C; Sar = CNCC(=O)O
Experiments:
Test in all cases: NCI-60 one-dose screen, 48 h (100 = growth as untreated, 0 = no growth, -100 = all killed)
[1] = system: HCT-15 colon
[2] = system: HT29 colon
[3] = system: SNB-75 CNS
[4] = system: SNB-19 CNS
[5] = system: U251 CNS
[6] = system: PC-3 prostate
[7] = system: SK-MEL-5 melanoma
[8] = system: UACC-62 melanoma
[9] = system: LOX IMVI melanoma
[10] = system: SK-MEL-2 melanoma
[11] = system: SN12C renal
[12] = system: UO-31 renal
[13] = system: TK-10 renal
[14] = system: ACHN renal
[15] = system: CAKI-1 renal
[16] = system: A498 renal
[17] = system: CCRF-CEM leukemia
[18] = system: MOLT-4 leukemia
[19] = system: SR leukemia
[20] = system: SK-MEL-28 melanoma; settings: 50 µM

Measured: growth

Cc1c2oc3c(C)ccc(C(=O)N[C@@H]4C(=O)N[C@H](C(C)C)C(=O)N5CCC[C@H]5C(=O)N(C)CC(=O)N(C)[C@@H](C(C)C)C(=O)O[C@H]4C)c3nc-2c(C(=O)N[C@@H]2C(=O)N[C@H](C(C)C)C(=O)N3CCC[C@H]3C(=O)N(C)CC(=O)N(C)[C@@H](C(C)C)C(=O)O[C@H]2C)c(N)c1=O (I: [aThr][dV]P[Sar][NMeV] / II: [aThr][dV]P[Sar][NMeV]; ester I:1-I:C, II:1-II:C; linker I:N-II:N via Actinocin(9to1))
inactive: [1]; 0.0025 µM 74.4% | [2]; 0.0025 µM 29.4% | [3]; 0.0025 µM 39.6% | [4]; 0.0025 µM 38.2% | [5]; 0.0025 µM 22.1% | [6]; 0.0025 µM 42.8% | [7]; 0.0025 µM 30.8% | [8]; 0.0025 µM 36.5% | [9]; 0.0025 µM 24.3% | [10]; 0.0025 µM 75.4% | [11]; 0.0025 µM 46.6% | [12]; 0.0025 µM 99.4% | [13]; 0.0025 µM 87.7% | [14]; 0.0025 µM 62% | [15]; 0.0025 µM 92.2% | [16]; 0.0025 µM 32.4% | [17]; 0.0025 µM 42.3% | [18]; 0.0025 µM 23% | [19]; 0.0025 µM 14.8%

O=c1[nH]cc(F)c(=O)[nH]1
active: [16]; 25 µM -16.3%
inactive: [1]; 25 µM 26.5% | [1]; 50 µM 37.8% | [2]; 25 µM 27.1% | [2]; 50 µM 31.4% | [3]; 25 µM 65.9% | [3]; 50 µM 63.8% | [4]; 25 µM 65.9% | [4]; 50 µM 66.7% | [5]; 25 µM 50.3% | [5]; 50 µM 61.1% | [6]; 25 µM 58.2% | [6]; 50 µM 64.8% | [7]; 25 µM 33.7% | [7]; 50 µM 59.5% | [8]; 25 µM 39.7% | [8]; 50 µM 54% | [9]; 25 µM 30.4% | [9]; 50 µM 35.7% | [20] 50.9% | [10]; 25 µM 95.5% | [10]; 50 µM 73% | [11]; 25 µM 54% | [11]; 50 µM 46.3% | [12]; 25 µM 41.3% | [12]; 50 µM 38.2% | [13]; 25 µM 66.9% | [14]; 25 µM 39.3% | [14]; 50 µM 36.9% | [15]; 25 µM 39.4% | [15]; 50 µM 43.2% | [16]; 50 µM 52.6% | [17]; 25 µM 57.1% | [17]; 50 µM 50% | [18]; 25 µM 43.1% | [18]; 50 µM 37.6% | [19]; 25 µM 24.8% | [19]; 50 µM 31.6%

COc1ccc2c(C)cc(N/N=C/c3sccc3C)nc2c1
active: [8]; 100 µM -100% | [13]; 100 µM -82.7% and -100%

Cc1ccc2nc(N/N=C/c3ccc(C)s3)cc(C)c2c1
active: [8]; 100 µM -99.1% and -100% | [13]; 100 µM -96.6% and -100%
